# Measurements: the supplement of paper PMC8728848
# The full list was thinned out, with the strongest signals kept by preference.
# Experiments:
# Test in all cases: glycan array binding signal (z-score within array); higher = stronger binding
# Settings in all cases: glycan notation: IUPAC condensed, linker removed
# GlcNAc(b1-3)Man = molecular target: GlcNAc(b1-3)Man
# In short: (§1)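 Arrays were curated from the Consortium for Functional Glycomics database, 3228 in total, and kept only where the protein sequence was available. Binding is expressed as a within-array Z-score. This score was averaged across arrays of the same protein sequence at different concentrations or buffers and across linkers, and negative values can be read as non-binding.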
# Man(a1-2)Man(a1-3)Man = molecular target: Man(a1-2)Man(a1-3)Man
# In short: as §1
# [1] = molecular target: Man(a1-3)[Man(a1-6)]Man(a1-6)[Man(a1-2)Man(a1-3)]Man(b1-4)GlcNAc(b1-4)GlcNAc
# In short: as §1
# [2] = molecular target: Man(a1-3)[Man(a1-6)]Man(a1-6)[Man(a1-3)]Man
# In short: as §1
# [3] = molecular target: Man(a1-3)[Man(a1-6)]Man(b1-4)GlcNAc(b1-4)GlcNAc
# In short: as §1
# [4] = molecular target: Man(a1-3)[Man(a1-6)]Man(b1-4)GlcNAc(b1-4)[Fuc(a1-6)]GlcNAc
# In short: as §1
# [5] = molecular target: Neu5Ac(a2-3)Gal(b1-4)GlcNAc(b1-2)[Neu5Ac(a2-3)Gal(b1-4)GlcNAc(b1-6)]Man(a1-6)[Neu5Ac(a2-3)Gal(b1-4)GlcNAc(b1-2)Man(a1-3)]Man(b1-4)GlcNAc(b1-4)GlcNAc
# In short: as §1
# [6] = molecular target: Neu5Ac(a2-3)Gal(b1-4)GlcNAc(b1-3)Gal
# In short: as §1
# [7] = molecular target: Neu5Ac(a2-3)Gal(b1-4)GlcNAc6S
# In short: as §1
# [8] = molecular target: Neu5Ac(a2-6)Gal(b1-4)GlcNAc(b1-2)Man(a1-6)[GlcNAc(b1-2)Man(a1-3)]Man(b1-4)GlcNAc(b1-4)GlcNAc
# In short: as §1
# [9] = molecular target: Neu5Ac9Ac(a2-3)Gal(b1-3)GlcNAc
# In short: as §1
# [10] = molecular target: Neu5Gc(a2-3)Gal(b1-4)GlcNAc
# In short: as §1
# [11] = molecular target: Fuc(a1-2)Gal(b1-4)GlcNAc(b1-3)Gal(b1-4)GlcNAc(b1-3)Gal(b1-4)GlcNAc
# In short: as §1
# [12] = molecular target: Fuc(a1-2)[GalNAc(a1-4)]Gal(b1-4)GlcNAc
# In short: as §1
# [13] = molecular target: Fuc(a1-3)[Gal(b1-4)]GlcNAc(b1-4)Gal(b1-4)[Fuc(a1-3)]GlcNAc
# In short: as §1
# [14] = molecular target: Fuc(a1-3)[Gal3S(b1-4)]Glc6S
# In short: as §1
# [15] = molecular target: Fuc(a1-3)[Gal3S(b1-4)]GlcNAc6S
# In short: as §1
# [16] = molecular target: Gal(b1-4)GlcNAc(b1-3)GalNAc
# In short: as §1
# [17] = molecular target: Gal3S(b1-3)[Fuc(a1-4)]GlcNAc
# In short: as §1
# [18] = molecular target: GlcNAc(b1-3)[GlcNAc(b1-6)]GalNAc
# In short: as §1
# GlcNAc(b1-6)GalNAc = molecular target: GlcNAc(b1-6)GalNAc
# In short: as §1
# Neu5Ac(a2-3)Gal = molecular target: Neu5Ac(a2-3)Gal
# In short: as §1
# [19] = molecular target: Neu5Ac(a2-3)Gal(b1-3)[Fuc(a1-4)]GlcNAc
# In short: as §1
# [20] = molecular target: Neu5Ac(a2-3)Gal(b1-4)GlcNAc
# In short: as §1
# [21] = molecular target: Neu5Ac(a2-3)Gal(b1-4)GlcNAc(b1-3)Gal(b1-4)GlcNAc(b1-3)Gal(b1-4)GlcNAc
# In short: as §1
# [22] = molecular target: Neu5Ac(a2-3)Gal(b1-4)[Fuc(a1-3)]GlcNAc(b1-3)Gal(b1-4)[Fuc(a1-3)]GlcNAc(b1-3)Gal(b1-4)[Fuc(a1-3)]GlcNAc
# In short: as §1
# [23] = molecular target: Neu5Ac(a2-3)Gal(b1-4)[Fuc(a1-3)]GlcNAc6S
# In short: as §1
# [24] = molecular target: Neu5Gc(a2-3)Gal(b1-3)[Fuc(a1-4)]GlcNAc
# In short: as §1
Binder,glycan array binding signal (z-score) (GlcNAc(b1-3)Man),glycan array binding signal (z-score) (Man(a1-2)Man(a1-3)Man),glycan array binding signal (z-score) [1],glycan array binding signal (z-score) [2],glycan array binding signal (z-score) [3],glycan array binding signal (z-score) [4],glycan array binding signal (z-score) [5],glycan array binding signal (z-score) [6],glycan array binding signal (z-score) [7],glycan array binding signal (z-score) [8],glycan array binding signal (z-score) [9],glycan array binding signal (z-score) [10],glycan array binding signal (z-score) [11],glycan array binding signal (z-score) [12],glycan array binding signal (z-score) [13],glycan array binding signal (z-score) [14],glycan array binding signal (z-score) [15],glycan array binding signal (z-score) [16],glycan array binding signal (z-score) [17],glycan array binding signal (z-score) [18],glycan array binding signal (z-score) (GlcNAc(b1-6)GalNAc),glycan array binding signal (z-score) (Neu5Ac(a2-3)Gal),glycan array binding signal (z-score) [19],glycan array binding signal (z-score) [20],glycan array binding signal (z-score) [21],glycan array binding signal (z-score) [22],glycan array binding signal (z-score) [23],glycan array binding signal (z-score) [24]
"RVL (Remusatia vivipara), B5LYJ9 (protein) MAKLLLFLLPAILGLLVPRSAVALGTNYLLSGQTLDTEGHLKNGDFDLVMQDDCNLVLYNGNWQSNTANNGRDCKLTLTDYGELVIKNGDGSTVWKSGAQSVKGNYAAVVHPDGRLVVLGPSVFKIDPWVRGLNSLRFRNIPFTNNLLFSGQVLYGDGRLTAKNHQLVMQGDCNLVLYGGKYGWQSNTHGNGEHCFLRLNHKGELIIKDDDFKTIWSSRSSSKQGEYVLILQDDGFGVIYGPAIFETSSKRSIAAS",-0.227,-0.197,3.91,0.224,3.8,6.15,3.54,-0.103,-0.033,-0.207,-0.284,-0.111,,,,,,,,,,,,,,,,
"E-Selectin (Mus musculus), Q00690 (protein) MNASRFLSALVFVLLAGESTAWYYNASSELMTYDEASAYCQRDYTHLVAIQNKEEINYLNSNLKHSPSYYWIGIRKVNNVWIWVGTGKPLTEEAQNWAPGEPNNKQRNEDCVEIYIQRTKDSGMWNDERCNKKKLALCYTASCTNASCSGHGECIETINSYTCKCHPGFLGPNCEQAVTCKPQEHPDYGSLNCSHPFGPFSYNSSCSFGCKRGYLPSSMETTVRCTSSGEWSAPAPACHVVECEALTHPAHGIRKCSSNPGSYPWNTTCTFDCVEGYRRVGAQNLQCTSSGIWDNETPSCKAVTCDAIPQPQNGFVSCSHSTAGELAFKSSCNFTCEQSFTLQGPAQVECSAQGQWTPQIPVCKAVQCEALSAPQQGNMKCLPSASGPFQNGSSCEFSCEEGFELKGSRRLQCGPRGEWDSKKPTCSAVKCDDVPRPQNGVMECAHATTGEFTYKSSCAFQCNEGFSLHGSAQLECTSQGKWTQEVPSCQVVQCPSLDVPGKMNMSCSGTAVFGTVCEFTCPDDWTLNGSAVLTCGATGRWSGMPPTCEAPVSPTRPLVVALSAAGTSLLTSSSLLYLLMRYFRKKAKKFVPASSCQSLQSFENYHVPSYNV",,,,,-0.288,,,,,,,,-0.255,-0.301,0.598,5.1,2.52,-0.338,4.55,-0.279,-0.272,-0.277,4.47,-0.333,-0.184,3.13,3.24,4.57
